# Several values for one entry are separate records, joined by “and”; a condition that tells them apart may be missing. Equal entries are not always repeated. Over roughly 2,900 compounds, “IRF Lucia reporter activity, fold change vs agonist alone” has its median near 0.9; the highest 2% begin near 2.8. The full list was thinned out, with the highest values kept by preference.
# Columns and labels:
# RAW-Dual [1] = assay: IRF Lucia reporter activity, fold change vs agonist alone; cytotoxicity flag (confluency mask): not cytotoxic; higher = enhanced IRF activity
# Procedure, shortened: (§1)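 RAW-Dual macrophages were seeded in DMEM at 50,000 cells/well in 384-well plates, given 50 nL of library stock by pin tool, and given a PRR agonist 1 h later. Plates were held at 37 °C, 5% CO2 for 20 hours, after which supernatant was read for IRF by QuantiLuc luminescence and for NF-κB by QuantiBlue absorbance at 620 nm. Reporter activity is expressed as fold change over wells that received agonist alone. A well was called cytotoxic when IncuCyte confluency fell below 70% of agonist controls in both mask sets.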
# RAW-Dual [2] = assay: IRF Lucia reporter activity, fold change vs agonist alone; higher = enhanced IRF activity; settings: agonist: MPLA (TLR4) […]
# Procedure, shortened: as §1
# RAW-Dual [3] = assay: IRF Lucia reporter activity, fold change vs agonist alone; cytotoxicity flag (confluency mask): cytotoxic (confluency <70% of control); higher = enhanced IRF activity
# Procedure, shortened: as §1
# [4] = agonist: 3'3'-cGAMP (STING) 10 ug/mL
# [5] = library stock concentration (final ~1000-fold dilution): 10 mM, cytotoxicity flag (confluency mask): not cytotoxic
# [6] = library stock concentration (final ~1000-fold dilution): 10 mM water, cytotoxicity flag (confluency mask): not cytotoxic
structure (smiles),measurement,setting,value
CC(C)CCn1c(CN2CCN(C(=O)C3CC3)CC2)nc2c1c(=O)n(C)c(=O)n2C (library stock concentration (final ~1000-fold dilution): 10 mM),IRF Lucia reporter activity,RAW-Dual [1]; [4],0.987
same,IRF Lucia reporter activity,RAW-Dual [1]; agonist: LPS (TLR4) 0.1 ug/mL,0.989
CN1CCC(COc2cnc(-c3cccc(Cn4nc(-c5cccc(C#N)c5)ccc4=O)c3)nc2)CC1,IRF Lucia reporter activity,RAW-Dual [2]; [5],1.37
CN1CCC(CNc2ccc3ncc(-c4cccc(OC(F)(F)F)c4)n3n2)CC1,IRF Lucia reporter activity,RAW-Dual [2]; [5],1.07
CN1CCC(COc2cnc(-c3cccc(Cn4nc(-c5cccc(C#N)c5)ccc4=O)c3)nc2)CC1 (library stock concentration (final ~1000-fold dilution): 10 mM),IRF Lucia reporter activity,RAW-Dual [1]; [4],0.676
same,IRF Lucia reporter activity,RAW-Dual [1]; agonist: LPS (TLR4) 0.1 ug/mL,3.96
CN1CCC(CNc2ccc3ncc(-c4cccc(OC(F)(F)F)c4)n3n2)CC1 (library stock concentration (final ~1000-fold dilution): 10 mM),IRF Lucia reporter activity,RAW-Dual [1]; [4],1.03
same,IRF Lucia reporter activity,RAW-Dual [1]; agonist: LPS (TLR4) 0.1 ug/mL,0.089
CC(C)N(CCC(c1ccccc1)c1cc(CO)ccc1O)C(C)C (centres undefined) (library stock concentration (final ~1000-fold dilution): 10 mM),IRF Lucia reporter activity,RAW-Dual [1]; [4],0.857
same,IRF Lucia reporter activity,RAW-Dual [1]; agonist: LPS (TLR4) 0.1 ug/mL,0.982
CC(C)N(CCC(c1ccccc1)c1cc(CO)ccc1O)C(C)C (centres undefined),IRF Lucia reporter activity,RAW-Dual [2]; [5],0.986
CCCC1CC(C(=O)NC(C(C)Cl)C2OC(SC)C(OP(=O)(O)O)C(O)C2O)N(C)C1 (centres undefined) (library stock concentration (final ~1000-fold dilution): 10 mM water),IRF Lucia reporter activity,RAW-Dual [1]; [4],1.23
same,IRF Lucia reporter activity,RAW-Dual [1]; agonist: LPS (TLR4) 0.1 ug/mL,0.95
CCCC1CC(C(=O)NC(C(C)Cl)C2OC(SC)C(OP(=O)(O)O)C(O)C2O)N(C)C1 (centres undefined),IRF Lucia reporter activity,RAW-Dual [2]; [6],1.42
CCOC(=O)C1=C(COCCN)NC(C)=C(C(=O)OC)C1c1ccccc1Cl.O=S(=O)(O)c1ccccc1 (centres undefined),IRF Lucia reporter activity,"RAW-Dual [2]; library stock concentration (final ~1000-fold dilution): 10 mM, cytotoxicity flag (confluency mask): cytotoxic (confluency <70% of control)",3.36
COC(=O)C1=C(C)NC(C)=C(C(=O)OCC(C)C)C1c1ccccc1[N+](=O)[O-] (centres undefined),IRF Lucia reporter activity,RAW-Dual [2]; [5],0.508
CCCC(=O)OCOC(=O)C1=C(C)NC(C)=C(C(=O)OC)C1c1cccc(Cl)c1Cl (centres undefined),IRF Lucia reporter activity,RAW-Dual [2]; [5],0.992
COC(=O)C1=C(C)NC(C)=C(C(=O)OC)C1c1ccccc1[N+](=O)[O-],IRF Lucia reporter activity,RAW-Dual [2]; [5],0.406
CCOC(=O)C1=C(C)NC(C)=C(C(=O)OC)C1c1cccc(Cl)c1Cl (centres undefined),IRF Lucia reporter activity,RAW-Dual [2]; [5],1.08
COC(=O)C1=C(C)NC(C)=C(C(=O)OCC(C)C)C1c1ccccc1[N+](=O)[O-] (centres undefined) (library stock concentration (final ~1000-fold dilution): 10 mM),IRF Lucia reporter activity,RAW-Dual [1]; [4],0.585
same,IRF Lucia reporter activity,RAW-Dual [1]; agonist: LPS (TLR4) 0.1 ug/mL,0.872
COC(=O)C1=C(C)NC(C)=C(C(=O)OC)C1c1ccccc1[N+](=O)[O-] (library stock concentration (final ~1000-fold dilution): 10 mM),IRF Lucia reporter activity,RAW-Dual [1]; [4],0.606
same,IRF Lucia reporter activity,RAW-Dual [1]; agonist: LPS (TLR4) 0.1 ug/mL,0.554
CCCC(=O)OCOC(=O)C1=C(C)NC(C)=C(C(=O)OC)C1c1cccc(Cl)c1Cl (centres undefined) (library stock concentration (final ~1000-fold dilution): 10 mM),IRF Lucia reporter activity,RAW-Dual [1]; [4],1.02
same,IRF Lucia reporter activity,RAW-Dual [1]; agonist: LPS (TLR4) 0.1 ug/mL,0.873
CCOC(=O)C1=C(C)NC(C)=C(C(=O)OC)C1c1cccc(Cl)c1Cl (centres undefined) (library stock concentration (final ~1000-fold dilution): 10 mM),IRF Lucia reporter activity,RAW-Dual [1]; [4],1.31
same,IRF Lucia reporter activity,RAW-Dual [1]; agonist: LPS (TLR4) 0.1 ug/mL,1.17
CCOC(=O)C1=C(COCCN)NC(C)=C(C(=O)OC)C1c1ccccc1Cl (centres undefined) (library stock concentration (final ~1000-fold dilution): 10 mM),IRF Lucia reporter activity,RAW-Dual [3]; [4],0.715 and 0.401
same,IRF Lucia reporter activity,RAW-Dual [3]; agonist: LPS (TLR4) 0.1 ug/mL,2.55 and 2.72
CCOC(=O)C1=C(COCCN)NC(C)=C(C(=O)OC)C1c1ccccc1Cl.O=S(=O)(O)c1ccccc1 (centres undefined) (library stock concentration (final ~1000-fold dilution): 10 mM),IRF Lucia reporter activity,RAW-Dual [3]; [4],1.02
same,IRF Lucia reporter activity,RAW-Dual [3]; agonist: LPS (TLR4) 0.1 ug/mL,3.19
Cc1cccc(Nc2nc(NC3CCCCC3N)ncc2C(N)=O)c1.Cl.Cl (centres undefined) (library stock concentration (final ~1000-fold dilution): 10 mM),IRF Lucia reporter activity,RAW-Dual [3]; [4],0.0182
same,IRF Lucia reporter activity,RAW-Dual [3]; agonist: LPS (TLR4) 0.1 ug/mL,0.0241
CS(=O)(=O)O.Cc1ccc(N(CC2=NCCN2)c2cccc(O)c2)cc1 (library stock concentration (final ~1000-fold dilution): 10 mM),IRF Lucia reporter activity,RAW-Dual [1]; [4],0.803
same,IRF Lucia reporter activity,RAW-Dual [1]; agonist: LPS (TLR4) 0.1 ug/mL,0.89
CS(=O)(=O)O.Cc1ccc(N(CC2=NCCN2)c2cccc(O)c2)cc1,IRF Lucia reporter activity,RAW-Dual [2]; [5],0.907
C[N+](C)(C)NCCC(=O)O,IRF Lucia reporter activity,RAW-Dual [2]; [6],1.25
C[N+](C)(C)NCCC(=O)O (library stock concentration (final ~1000-fold dilution): 10 mM water),IRF Lucia reporter activity,RAW-Dual [1]; [4],1.05
same,IRF Lucia reporter activity,RAW-Dual [1]; agonist: LPS (TLR4) 0.1 ug/mL,0.979
C[C@@H]1O[C@@H](O[C@H]2C(=O)c3c(O)cc(O)cc3O[C@@H]2c2ccc(O)cc2)[C@H](O)[C@H](O)[C@H]1O (library stock concentration (final ~1000-fold dilution): 10 mM),IRF Lucia reporter activity,RAW-Dual [1]; [4],0.228
same,IRF Lucia reporter activity,RAW-Dual [1]; agonist: LPS (TLR4) 0.1 ug/mL,1.17
COc1nc2ccc(Br)cc2cc1C(c1ccccc1)C(O)(CCN(C)C)c1cccc2ccccc12.O=C(O)/C=C/C(=O)O (centres undefined),IRF Lucia reporter activity,RAW-Dual [2]; [5],0.751
COc1nc2ccc(Br)cc2cc1C(c1ccccc1)C(O)(CCN(C)C)c1cccc2ccccc12.O=C(O)/C=C/C(=O)O (centres undefined) (library stock concentration (final ~1000-fold dilution): 10 mM),IRF Lucia reporter activity,RAW-Dual [1]; [4],0.888
same,IRF Lucia reporter activity,RAW-Dual [1]; agonist: LPS (TLR4) 0.1 ug/mL,0.812

# From the supplement of paper PMC10037445
